Hits are enriched below; roughly 5.3% of the tested compounds scored in any of these assays.
HCV inh – blocks hepatitis C virus; 3.4% of 340,000 active; AID 651820; Potency, µM (highest dose often 41.8 µM), inactives show top-dose activity change, negative = inhibition, hits mostly inhibitors; Huh7.5.1 HCVcc-Cre infection, luciferase reporter, 44 h; active = well fitted inhibition curve with a large enough effect; inconclusive = small, poorly fitted or top-dose-only effect, or another doubt; inactive = no such curve, though single readings can be large or run the other way
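Luciferase read-out (15 sec integration) after a 15 min room-temperature substrate step quantifies HCVcc-Cre infection. Cells, 1,000 per well, had compound added 4 h post-plating, then virus at ~0.5 moi, and were cultured 44 h.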
Marburg entry inh – Marburg virus entry inhibition; Potency, µM (highest dose often 37.8 µM), inactives show at the top dose activity change, negative = inhibition, actives largely listed as inhibitors; 1.8% of 300,000 active; AID 540276; Marburg virus pseudotyped entry inhibition, cell reporter; calls by dose curve; tested in HEK293 cells
Vaccinia Venus – vaccinia inhibition (Venus reporter). 0.46% of 330,000 active. Potency, µM (highest dose often 36.5 µM), inactives show at the top dose activity change, negative = inhibition, usual class: inhibitors. Vaccinia virus Venus reporter expression, fluorescence. AID 720580; calls by dose curve; tested in A549 cells; also: nearly all actives have a fitted effect of over 30% in size
Lassa entry inh – Lassa virus entry inhibition; Lassa virus pseudotype entry inhibition, cell reporter; Potency, µM (highest dose often 37.9 µM), for the others: at the top dose activity change, negative = inhibition, actives largely listed as inhibitors; 1.2% of 300,000 active; AID 540256; calls by dose curve; tested in HEK293 cells; also: nearly all actives have a fitted effect of over 50% in size
VACV mCherry inh – vaccinia inhibition (mCherry reporter). 0.63% of 310,000 active. Vaccinia virus mCherry reporter infection, fluorescence. Potency, µM (titrated, usually from 36.5 µM), for inactives: top-dose activity change, negative = inhibition, usual class: inhibitors; calls by dose curve; tested in A549 cells; also: nearly all actives have a fitted effect of over 35% in size
FMDV antiviral – foot and mouth disease virus antiviral activity; 1.2% of 410,000 active; FMDV antiviral cell-based qHTS; Potency, µM (top dose mostly 57.9 µM), for inactives: at the highest dose activity change, negative = inhibition, usual class: inhibitors; AID 1159524; calls by dose curve; tested in HEK293T cells; also: read-out not given here; nearly all actives have a fitted effect of over 45% in size
* hit, by the source's call; i = inactive; u = inconclusive; x = not tested or not shown; [ ] = another dose, or the depositor's remark. % is scaled to controls: 0 for no effect and ±100 for the full control effect; potency is read from the fitted curve at half-maximal effect.

SMILES | HCV inh | Marburg entry inh | Vaccinia Venus | Lassa entry inh | VACV mCherry inh | FMDV antiviral
CCc1ccc(Cn2c(CNS(=O)(=O)c3ccc4c(c3)CCCC4)nc3cccnc32)cc1 | x | x | -10.3% | -17.1%[46.1 µM] | -12.8% | 64.8%
CCCCCCCCCCCC(=O)NC(C(=O)OCC)C(O)c1cccc([N+](=O)[O-])c1 (centres undefined) | -1.3% | 11.2µM* | -29.0% | u | -21.4% | u
COc1ccc(/C=C/c2c(-c3ccc(OC)cc3)sc3ccc(N4CCOCC4)cc23)cc1 | -5.1% | x | -10.0% | x | u | -21.4%
COC(=O)c1cc(CNC(=O)c2cccc3ccccc23)cc(NC(=O)c2ccccc2OC)c1 | x | x | 4.4% | x | -12.8% | 8.1%
CN(C)c1c2ccccc2nc2c(F)c(F)c(F)c(F)c12 | u | x | x | x | x | 28.2µM*
COc1ccc(OC)c(NC(=O)Cn2c(=O)n(-c3ccc(Cl)cc3)c(=O)c3c(C)c(C)sc32)c1 | x | -2.2%[46.1 µM] | u | 11.4%[46.1 µM] | u | -19.1%
Cc1cc2nn(-c3ccc(F)cc3)nc2cc1NC(=O)c1cccc([N+](=O)[O-])c1C | x | u | -4.7% | 2.5%[46.1 µM] | 3.7% | 18.2%
COCCNc1nc(-c2cc3ccccc3o2)cs1 | u | u | -17.8% | 3.98µM* | -22.9% | 0.0%
Cc1ncc2c(c1CNS(=O)(=O)N(C)C)CCN(C(=O)c1ccc(F)cc1Cl)C2 | x | x | -7.4% | x | -11.2% | 8.9%
COc1cc(C2CC(=O)c3c([nH]c(C(=O)OCc4ccc(C)cc4)c3C)C2)cc(OC)c1OC (centres undefined) | x | u | -28.8%[7.34 µM] | -12.0%[46.1 µM] | u | 14.1µM*
CC(=O)Oc1ccccc1C(=O)NC(C)CCc1ccccc1 (centres undefined) | u | -29.6% | -26.1% | -9.0% | -7.6% | 25.1µM*
Cc1cccc(Nc2cc(C)c3c(O)cccc3n2)c1C | u | u | u | u | 14.1µM* | 3.7%
Cc1cccc(CNC(=O)C2CCN(c3nc4ccc(Cl)cc4[nH]3)CC2)c1 | x | x | -6.8% | -7.7%[46.1 µM] | -10.4% | -9.7%
O=C(CN1C(=O)CC(c2ccc(F)cc2)=Nc2ccccc21)NCc1ccccc1Cl | x | x | -20.4% | 1.3%[46.1 µM] | -24.9% | 5.0%
CC(=O)c1c(C)[nH]c(C(=O)Nc2ccc(Cl)c(S(=O)(=O)N3CCOCC3)c2)c1C | u | u | -25.7% | u | u | 22.4µM*
CN1c2ccccc2C(C)(C)C12C=Nc1c(cc(N3CCOCC3)c3ccccc13)O2 (centres undefined) | 6.4% | u | -18.2% | u | -14.9% | u
COc1ccc(/C=N/Nc2cc(C)nc(N)n2)cc1 | 0.8% | 2.4% | -25.5% | 1.3% | -24.3% | 22.2%
COC(C[C@@H](O)CC(=O)[C@@H](C)OCc1ccccc1)OC | 34.5% | x | 3.6% | x | -14.6% | 6.3%
COc1cc(C2CC(=O)c3c([nH]c(C(=O)OCCOC(C)C)c3C)C2)cc(OC)c1OC (centres undefined) | u | u | -25.2% | u | -28.2% | 11.2µM*
Cc1sc2ncnc(Nc3ccccc3)c2c1C | u | -17.1% | u | -1.7% | u | -5.2%
COc1ccc(CN2CCC3(CC2)c2ccccc2[C@@H](NC(=O)c2ccccc2OC)[C@@H]3O)cc1O | x | x | -12.1% | x | -22.8% | -9.0%
CCOC(=O)c1c(C)nc2sc(C(N)=O)c(N)c2c1-c1ccc(OC)cc1 | u | u | u | -2.7% | -2.4% | -23.4%
COc1cccc(CC(=O)N2CCc3nc(-c4ccccc4)c4c(c3C2)CO[C@@H](C)C4)c1 | x | -3.2%[14.2 µM] | x | x | x | x
O=C(Nc1cc(S(=O)(=O)N2CCOCC2)ccc1N1CCOCC1)c1ccc([N+](=O)[O-])s1 | 12.6µM* | x | x | x | x | -19.6%
COc1cc(C(C)=O)ccc1OCC(=O)Nc1ccc(C)c(S(=O)(=O)N2CCCCCC2)c1 | 3.98µM* | x | x | x | x | u
SMILES | HCV inh | Marburg entry inh | Vaccinia Venus | Lassa entry inh | VACV mCherry inh | FMDV antiviral
COc1ccc(-c2cn3c(C)c(C(=O)N4CCN(c5ccccc5F)CC4)sc3n2)cc1 | u | x | -9.7% | x | 14.6% | -10.9%
Cc1c(C(=O)N2CCCCC2)oc2ccc(Br)cc12 | 22.4µM* | 2.5% | -9.2% | -2.2% | -3.3% | 91.6%
NN(CCO)C(=S)Nc1ccc(Cl)cc1 | 8.0% | 25.3%[46.1 µM] | u | -0.2%[46.1 µM] | 10µM* | -6.7%
CN(C)c1ccc(-c2nc3ccccn3c2/N=C/c2ccc(Br)cc2)cc1 | 24.9% | u | -10.4% | 7.08µM* | -20.1% | 12.6µM*
Cc1ccccc1CCNC(=O)c1ccc(Cl)c(S(=O)(=O)N2CC(C)OC(C)C2)c1 (centres undefined) | 7.94µM* | u | u | -20.1% | -20.9% | 17.8µM*
Cc1ccc(NC(=O)c2ccc3c(=O)n4c(nc3c2)CCCCC4)cc1F | 10µM* | u | -16.3% | 6.4%[46.1 µM] | -19.7% | -10.3%
CCC(=O)Nc1cc2nn(-c3ccc(C)cc3)nc2cc1C | 2.2% | u | -23.5% | u | 0.5% | 6.31µM*
O=C(Cc1ccc(NC(=O)C2CCCN(C(=O)CCc3ccccc3)C2)cc1)Nc1cccc(C(=O)N2CCCCC2)c1 (centres undefined) | 7.94µM* | x | u | x | -21.9% | u
CC(=O)c1c(C)n(CC(=O)NCc2ccc3c(c2)OCO3)c2ccccc12 | 10µM* | -14.4% | -24.5% | -6.1% | -8.4% | x
O=C(Nc1ccc(C(=O)NCC2CCN(Cc3ccccc3F)CC2)cc1)C1=CSCCO1 | -8.6% | x | x | x | x | 5.9%
COC(=O)c1c(NS(=O)(=O)c2cccs2)sc2c1CCCC2 | 4.3% | -0.9% | x | 13.7% | x | 18.1%
CC(=O)Nc1ccc(NC(=O)c2ccccc2C)cc1 | 3.7% | 23.4% | -6.8% | u | -7.7% | 44.7%
Cc1ccc2cccc(OCC(=O)Nc3cccc(S(=O)(=O)N4CCCC4)c3)c2n1 | 5.62µM* | u | -27.5% | u | -18.2% | 39.8µM*
Cc1ccc2occ(CN3CCOc4ccc(C(C)(O)COc5ccccc5)cc4C3)c(=O)c2c1 (centres undefined) | x | x | 3.1% | x | -20.0% | -21.3%
Nc1nc(Nc2ccccc2F)nc(N2CCCC2)c1[N+](=O)[O-] | 8.91µM* | u | u | 0.0%[46.1 µM] | -19.1% | 13.0%
O=C1NCCN2CCC[C@H]12 | x | 19.2% | x | x | x | x
O=C(Nc1ccc(Oc2c(F)c(F)c(F)c(F)c2F)cc1)OC1CCN2Cc3ccccc3N=C12 (centres undefined) | 3.16µM* | u | -13.0% | u | -3.8% | 20µM*
COc1ccc(-c2c(C(C)=O)c(C)nc3sc4c(=N)n(N)cnc4c23)cc1 | u | -15.5% | 12.6µM* | u | 7.08µM* | -4.1%
Cc1ccc2nc(/C(C#N)=C/c3ccc(O)c(O)c3)[nH]c2c1 | u | u | 35.1% | u | 5.62µM* | 1.4%
C=CC[C@H](CC(=O)NCCO)C(=O)NC[C@@H](OC(=O)[C@@H](CC=C)Cc1ccc(F)cc1)c1ccccc1 | -25.9% | x | -23.5% | x | -19.3% | -14.8%
COc1cc(/C=C\C(=O)NCc2ccc3c(c2)cc(C)n3C)cc(OC)c1OC | 5.0%[8.37 µM] | 5.17µM* | -3.0% | u | i | u
COc1ccc(CNC(=O)c2ccc(N3CCC4(CC3)CC(c3ccc(Cl)cc3)=NO4)c([N+](=O)[O-])c2)cc1 | 0.891µM* | x | -20.9% | x | -1.3% | u
CCC1CCc2sc(C(=O)OCC(=O)N(CCOC)c3c(N)n(Cc4ccccc4)c(=O)[nH]c3=O)cc2C1 (centres undefined) | u | -8.6% | -29.9% | -21.9% | -22.1% | -3.6%
Cc1cc(/C=C2/C(=O)NN(c3ccccc3)C2=O)c(C)n1-c1cccc(O)c1 | u | u | -8.9% | 3.98µM* | -8.7% | 44.7µM*
CCOC(=O)C1=C(C)N(c2ccc(OC)cc2)C(=O)/C1=C\c1ccc(O)c(OCC)c1 | -1.7% | x | x | x | x | u
CCCCCCc1cc2cc(C(=O)Nc3ccccc3)c(=O)oc2cc1O | 4.47µM* | 2µM* | -10.2% | 3.55µM* | i | u
CSc1cccc(NC(=O)N2CCN(c3cc(-c4noc(C)n4)ccc3C)CC2)c1 | x | x | -24.2% | -14.9%[46.1 µM] | -23.7% | -26.4%
O=c1c2ccccc2nc(/C=C/c2ccccc2)n1CCCO | -6.9% | 0.3% | x | x | x | 1.7%

Screens (PubChem BioAssay)
